# Screens deposited in PubChem by National Center for Advancing Translational Sciences (NCATS).
# SMN2 splice enh = SMN2 splice variant enhancement | HEK293 SMN2-luciferase splicing reporter, luminescence, 30-36 h | Potency, µM (series often up to 46.1 µM), for the others: at the top dose activity change, positive = activation, most hits filed as activators | 210,000 tested, 2.8% active | AID 1458; also: % of control where 0% means no effect; nearly all actives have a fitted effect of over 55% in size
#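 qHTS luciferase splicing reporter: luminescence rises when SMN2 exon 7 is included in transfected HEK293 cells. Compound exposure lasted 30-36 h at 37C, with 4.5 mM final sodium butyrate as control, followed by a ONE-Glo read.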
# NPC1 promoter act = activates the NPC1 promoter | Huh7 NPC1 promoter luciferase reporter, 24 h | Potency, µM (titrated, usually from 9.22 µM), for inactives: at the top dose activation, actives largely listed as activators | 320,000 tested, 2.4% active | AID 485313; also: % of control where 0% means no effect; nearly all actives have a fitted effect of over 60% in size
#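 Luminescence from an NPC1 promoter-driven luciferase reporter in stably transfected Huh7 cells was measured after 24 h compound treatment at 37 °C, followed by 10 min ambient incubation with luciferase detection reagent.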
# FLuc modulator = counter-screen for miR-21 project: firefly luciferase inhibitors or activators; Potency, µM (series often up to 57.5 µM), inactives show at the highest dose activity change, negative = inhibition, usual class: inhibitors; P08659; purified FLuc, Km substrates, luminescence inhibition; 360,000 tested, 6.9% active;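 also: plate controls were vehicle for no effect and reference inhibitor for full effect; nearly all actives have a fitted effect of over 55% in size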
# Target sequence (P08659 whole entry, looked up): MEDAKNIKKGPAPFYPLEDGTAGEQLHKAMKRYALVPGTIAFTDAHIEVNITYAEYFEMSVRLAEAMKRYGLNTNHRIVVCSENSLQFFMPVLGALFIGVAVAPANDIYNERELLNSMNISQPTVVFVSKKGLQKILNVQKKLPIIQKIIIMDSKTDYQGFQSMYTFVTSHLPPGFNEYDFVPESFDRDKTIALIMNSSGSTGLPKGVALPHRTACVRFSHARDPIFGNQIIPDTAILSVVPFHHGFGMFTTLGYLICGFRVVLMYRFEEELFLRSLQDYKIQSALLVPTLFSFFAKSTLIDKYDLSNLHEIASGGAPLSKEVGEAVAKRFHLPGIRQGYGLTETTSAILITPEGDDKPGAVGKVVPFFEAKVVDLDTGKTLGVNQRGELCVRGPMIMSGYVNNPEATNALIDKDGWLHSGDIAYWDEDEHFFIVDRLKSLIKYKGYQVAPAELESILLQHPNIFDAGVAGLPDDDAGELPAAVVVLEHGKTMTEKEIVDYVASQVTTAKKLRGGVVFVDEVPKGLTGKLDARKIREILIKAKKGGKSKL
#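 Purified P. pyralis luciferase (10nM final) with 10uM D-luciferin and 10uM ATP (Km levels) in 50mM Tris acetate pH 7.5, 10mM Mg acetate, 0.01% Tween-20, 0.05% BSA; qHTS 6-point titration, ~60 µM downward; luminescence read.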
# uPA generation = blocks generation of uPA at the cell surface | cell surface uPA generation assay, qHTS | 330,000 tested, 0.31% active | Potency, µM (doses to about 38.3 µM), for inactives: top-dose activity change, negative = inhibition, actives largely listed as inhibitors; active = well fitted inhibition curve with a large enough effect; inconclusive = small, poorly fitted or top-dose-only effect; inactive = no such curve, though single readings can be large or run the other way; tested in mouse RAW 264.7 cells; also: % is scaled to controls: 0 for no effect and ±100 for the full control effect; nearly all actives have a fitted effect of over 55% in size
# ELG1 genotoxic = genotoxicity induction in ELG1-luciferase HEK293T cells. 330,000 tested, 1.3% active. Potency, µM (highest dose often 46 µM), without a hit: top-dose activity change, positive = activation, actives largely listed as activators. AID 504466. HEK293T ELG1-luciferase reporter, luminescence, 16 h; also: % of control where 0% means no effect; nearly all actives have a fitted effect of over 60% in size
#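 Cells (2,000/well) expressing the ELG1-luciferase fusion are dosed by pin tool and kept 16 hr at 37 °C, 5% CO2. Signal comes from ONE-Glo luciferase reagent after 30 min at room temperature.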
# Rab9 prom act = activates the Rab9 promoter | Potency, µM (series often up to 9.22 µM), without a hit: at the highest dose activation, negative = inhibition, usual class: activators | AID 485297 | 320,000 tested, 2.8% active | Huh7 Rab9 promoter-luciferase reporter, luminescence, 24 h; also: % of control where 0% means no effect; nearly all actives have a fitted effect of over 60% in size
#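 Steps: seed 1500 Huh7 Rab9-luc cells per well, rest 2 h at 37 °C; add compound in DMSO; incubate 24 h; add luciferase reagent, 10 min ambient; read luminescence.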
# Active calls of the source: *; ? = inconclusive; . = no result shown; [ ] = dose if it differs, or a comment. Rows were chosen to be rich in hits. Some 7.3% of all compounds tested hit in one or more screens of this group. Unless noted, calls follow the shape of the dose curve; as a rule, active = well fitted curve in the direction sought with a large enough effect; inconclusive = small, poorly fitted or top-dose-only effect, or another doubt; inactive = no such curve, though single readings can be large; an effect the other way counts as inactive or inconclusive. Potency is read from the fitted curve at half-maximal effect.
SMILES,SMN2 splice enh,NPC1 promoter act,FLuc modulator,uPA generation,ELG1 genotoxic,Rab9 prom act
COC(=O)c1ccccc1NC(=O)c1ccc(-c2nc(COc3ccccc3)c(C)o2)cc1,.,.,-5%,.,.,.
Cc1ccc(S(=O)(=O)Nc2ncnc3sc(C)c(C)c23)cc1,.,-6%,-3%,0%,-6%,0%
CC(C)(C)c1ccc(Oc2coc3cc(OCC(=O)O)ccc3c2=O)cc1,.,1%,2.1µM*,-11%,1%,-11%
CC1=NN(c2ccccc2)C(=O)/C1=C\C=C1/N(C)c2ccccc2C1(C)C,-22%,0%,?,-7%,-9%,-2%
O=C(CCN1C(=O)/C(=C\c2cccs2)SC1=S)Nc1ccc(C(=O)O)cc1,.,-2%,0%,5%,12%,-4%
CC(Sc1nc2ccccc2[nH]1)C(=O)O (configuration not stated),?,2%,4%,3%,-1%,-4%
O=C(/C=C/c1ccccc1F)c1ccoc1,1%,-4%,12µM*,1%,-1%,4%
Cc1ccc(NC(=O)Cn2cc(S(=O)(=O)N3CCN(c4ccccc4F)CC3)c3ccccc3c2=O)cc1F,1%,.,4%,.,.,.
Cc1ccc(NC(=O)CCc2c(C)nn(-c3ccc(N4CCOCC4)nn3)c2C)cc1,.,6%,?,-5%,11%,25%
CN(C)c1ccc(-c2nnn(CC(=O)Nc3ccccc3N3CCOCC3)n2)cc1,-12%,30%,27µM*,-14%,-2%,9%
Cc1ccc(C2CC(=O)n3nc(-c4ccc(F)cc4)nc3S2)cc1 (configuration not stated),-6%,.,-6%,.,.,.
Cc1cc2c(cc3c(SCC(=O)Nc4cccc(Cl)c4C)nnc(C)n32)o1,.,.,-5%,.,.,.
c1ccc2c(-c3nnc(SCc4cn5ccccc5n4)o3)c[nH]c2c1,-21%,0%,?,3%,15%,3%
Cc1ccccc1NC(=O)Nc1nc2ccc(S(C)(=O)=O)cc2s1,?,4µM*,-14%,8%,3%,?
Cc1cc(C)n(CCc2nc(-c3ccc(-c4ccccc4)cc3)cs2)n1,-49%,24%,6.7µM*,-4%,?,22%
Cc1cc(/C=C\c2ccc3cc(N(C)C)ccc3[n+]2C)c(C)n1-c1ccccc1,-76%[20.6 µM],-38%,?,?,?,-46%
Cc1ccc(Cn2cc(-c3ccccc3)nn2)cc1,.,?,?,7%,?,?
COc1ccc(-c2cn3c(n2)sc2cc(C(=O)NCCC4=CCCCC4)ccc23)cc1,.,.,-3%,.,.,.
Cc1c(O)c2ccccc2oc1=O,.,-2%,-5%,3%,1%,0%
CC(=O)Oc1ccc2cc(-c3ccccc3)c(=O)oc2c1,.,4µM*,2.4µM*,-7%,?,?
O=C(c1cc(COc2ccc(F)cc2Cl)on1)N1C[C@H]2CC[C@H]1C2,.,?,13µM*,-2%,?,2.8µM*
NC(=O)c1ccsc1NC(=O)COC(=O)c1cc(Cl)ccc1O,.,-3%,4.3µM*,2%,0%,-3%
Cc1cccc(CNC(=O)c2ccc(Cn3c(SCc4ccccc4)nc4cccnc43)cc2)c1,.,.,9.5µM*,.,.,.
O=C(CCn1c(=O)c2cccn2c2ccc(F)cc21)NCc1ccccc1F,.,.,3%,.,.,.
CCCn1cc(S(=O)(=O)c2ccccc2)c(=O)c2cc(F)c(N3CCCCCC3)cc21,.,.,-1%,.,.,.
SMILES,SMN2 splice enh,NPC1 promoter act,FLuc modulator,uPA generation,ELG1 genotoxic,Rab9 prom act
CCOc1ccc(Nc2nc(N)c3ccccc3n2)cc1,.,0.89µM*,0.43µM*,-16%,0.58µM*,0.71µM*
O=C(Nc1ncc(Cc2ccc(SC(F)F)cc2)s1)c1ccccc1,-1%,-3%,13µM*,-12%,12%,5%
Cc1nc2sc(-c3ccccc3)cc2c(=O)n1N,.,0.1µM*,0.67µM*,?,?,?
O=C(Cc1ccccc1)Nc1nccs1,.,1%,-1%,12%,0%,3%
CC(C)[C@@H]1CC[C@@H](C)C[C@H]1OC(=O)C[n+]1cc(-c2ccc(Cl)cc2)n2c1CCCCC2,.,-1%,-1%,-19%,-7%,-27%
COc1ccc(Nc2nc(N)nc(CSc3nc4cc(OC)ccc4s3)n2)cc1,-68%,.,?,.,.,.
COC(=O)[C@@]1(Cc2ccc(OC)cc2)[C@H]2c3cc(C(=O)N(C)C)n(CCc4c[nH]c5ccc(O)cc45)c3C[C@H]2CN1C(=O)c1ccccc1,7%,.,.,.,.,.
CN(c1ccccc1)c1nc2ccsc2c(=O)s1,?,?,12µM*,1%,13µM*,3.2µM*
O=C(Cn1cnc2c(oc3ccccc32)c1=O)c1ccccc1,?,2.5µM*,15µM*,-2%,?,?
COc1ccc(C(=O)NCc2ccc(-c3nc4ccccc4s3)cc2)cc1OC,-21%,16%,1.3µM*,-2%,16µM*,?
CC(=O)NNc1ncnc2c1cnn2-c1ccc(C)c(Cl)c1,2%,2%,24µM*,1%,16%,16%
Nc1ccc(C#Cc2ccc3sc4ccccc4c(=O)c3c2)cc1,.,.,.,9%,.,.
CCc1ccc(CNC(=O)c2cc3c(s2)-c2ccccc2OC3)cc1,-5%,.,-7%,.,.,.
C/C(=N/NC(=O)c1cc(C(C)C)[nH]n1)c1cccs1,11µM*,0.4µM*,5.4µM*,-7%,?,0.5µM*
Cc1ccc(NC(=O)N2CCCC(c3ccccc3)C2)cc1 (configuration not stated),.,2%,12µM*,-10%,2%,23%
Cc1ccc(NC(=O)c2ccc(NC(=O)c3ccccc3)cc2)cc1C,.,?,27µM*,-19%,?,?
CC(C)NC(=O)C(c1ccccc1)N1Cc2ccccc2C1=O (configuration not stated),.,.,-7%,.,.,.
COC(=O)CNC(=O)c1cccc(-c2ccc(OC)cc2)c1,4%,8%,19µM*,1%,4%,15%
COc1cccc(Nc2nc(-c3sc(N)nc3C)cs2)c1,?,25%,13µM*,.,?,?
Cc1ccnc(N2C(=O)c3ccccc3C2O)c1 (configuration not stated),11µM*,1µM*,6µM*,?,1.8µM*,?
CCc1ccc(OCC(=O)Nc2cc(S(=O)(=O)CC)ccc2O)cc1,-11%,-2%,24µM*,-1%,-2%,-10%
CCOc1ccc(NC(=O)N(Cc2c[nH]c3ccccc23)C2CCCCC2)cc1,0%,.,-2%,.,.,.
CCOC(=O)N1CCC(NC(=O)c2cnn(-c3ccc(F)cc3F)c2C2CCN(C(=O)OC(C)(C)C)CC2)CC1,.,.,-5%,.,.,.
COc1cccc(NC(=O)COc2ccc(Br)c(C)c2)c1,.,-1%,19µM*,?,15%,11%
CC1(C)CC(=O)c2cc(C(=O)Nc3ccc(Cl)cc3)c(=O)[nH]c2C1,8%,.,2%,.,.,.
Cc1cc(C(=O)COC(=O)c2cccnc2Cl)c(C)n1CC1CCCO1 (configuration not stated),11%,?,0.24µM*,1.6µM*,0.52µM*,?
Cc1cnc(NC(=O)C2CCC(C(C)(C)C)CC2)s1 (configuration not stated),.,28%,19µM*,3%,12%,?
